The source made the active and inactive calls. How the source made its calls: active means hit-call score of the fitted dose curve at least 0.9, where 1 is the maximum; inactive means score below 0.9.

The nature of the test: BSK_hDFCGF_Proliferation: Cell Proliferation Assessment in the BioMAP Diversity Plus: hDFCGF Assay (AID 2283059).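 Further: curves fitted for both rise and fall of signal versus DMSO baseline.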 The settings on record: primary human foreskin fibroblasts. Here is the method: BSK_hDFCGF is a cell-based, multiplexed-readout assay that uses foreskin fibroblast, a human skin primary cell, with measurements taken at 24 hours after chemical dosing in a 96-well plate.BSK_hDFCGF_Proliferation is an assay component measured in the BSK_hDFCGF assay. It measures […] related to cell proliferation using Sulforhodamine staining technology.Data from the assay component BSK_hDFCGF_Proliferation was analyzed into 1 assay endpoint. This assay endpoint, BSK_hDFCGF_Proliferation, was analyzed with bidirectional fitting relative to DMSO as the negative control and baseline of activity. Using a type of viability reporter, measures of total protein for gain or loss-of-signal activity can be used to understand the viability at the cellular-level. Furthermore, this assay endpoint can be referred to as a secondary readout, because this assay has produced multiple assay endpoints where this one serves a viability function. To generalize the intended target to other relatable targets, this assay endpoint is annotated to the cell cycle intended target family, where the subfamily is proliferation.
The levels of cell surface (or secreted, indicated by the prefix "s") biomarker endpoints were measured by ELISA. Overt cytotoxicity to cells in confluent adherent cultures (all systems other than the BT system) was assessed by measuring total protein levels using sulforhodamine B (SRB) staining in parallel cultures at the time of biomarker measurements, indicated as SRB endpoints. For proliferation assays for adherent cell types, individual cell types are cultured at sub-confluence and relative cell numbers quantified by SRB staining at time points optimized for each system (48 h: 3C and CASM3C systems; 72 h: BT and HDF3CGF systems; 96 h: SAg system). SRB was performed by staining cells with 0.1% SRB after fixation with 10% TCA and reading wells at 560 nm.Viability and proliferation of PBMC (T cells) was quantified by Alamar Blue reduction for the SAg and BT systems. For PBMC viability (referred to as PBMC Cytotoxicity within the assay endpoint names), cells were plated (75,000/well in a 96-well plate) and then chemical samples added for 1 h before addition of activators, SEB and TSST-1 (20 ng/mL final concentration each). Cells were incubated for 90 h. Then, Alamar Blue (20 uL/well) (Invitrogen, Cat DAL1100) was added for 6 h, and the plates were read with a fluorescence microplate reader at 546/580 nm (excitation/emission). For PBMC proliferation, cells were plated and activated as above but incubated for only 16 h prior to addition of Alamar Blue. Plates were read after 6 h.
On to `CNCc1cc(F)ccc1Oc1ccc(Cl)c(Cl)c1`, for which the AC50 was 23.8 µM (active).
In the case of `O=C(O)Cc1ccccc1Nc1c(Cl)cccc1Cl`, the AC50 is 20 µM (active).
Take `NCCO`: the outcome was inactive.
For the molecule `Cc1nc(-c2ccc3c(c2)CCN(CCC2CCC(NC(=O)/C=C/c4ccc(F)cc4)CC2)CC3)no1` (stereo not given), the outcome was inactive.
With `Clc1cc(Cl)c(Cl)cc1Cl`, the result was inactive.
As for `COCCOC[C@H](CC1(C(=O)NC2CCC(C(=O)O)CC2)CCCC1)C(=O)Oc1ccc2c(c1)CCC2` (stereo not given in full), the outcome was inactive.
`COc1cc(C=O)ccc1O`: the outcome was inactive.
Still for that read-out and setting: the entry for `CC(=O)OCCOCCOCCOC(C)=O` is “inactive”.
For `Cc1nc(C)nc(N2C[C@@H](C)N(c3ccnc([C@@H](C)O)n3)[C@@H](C)C2)n1`, the result was inactive.
Regarding `CCCCCCCCCCCCCCCC`, the result was inactive.
As to `CCCCN(CCCC)CCCC`, the result was inactive.
For the molecule `Nc1nc(N)c2nc(CNc3ccc(C(=O)N[C@@H](CCC(=O)O)C(=O)O)cc3)cnc2n1`, the result was inactive.
Same read-out and setting: the entry for `Cc1cc(=O)[nH]c(=S)[nH]1` is “inactive”; for `c1cc(-c2ccncc2)ccn1` it is “inactive”.
Consider `CCCCCCCC=O`, for which the outcome was inactive.
The same measure, in the same setting: the entry for `COc1ccc(C)cc1N` is “inactive”.
`CCOC(=O)C(C)(C)Oc1ccc(Cl)cc1`: the outcome was inactive.
In the case of `CC(=O)OC/C=C(\C)CCC=C(C)C`, the half-maximal activity concentration (AC50) was 0.597 µM (active).
As to `C1CCC(SSC2CCCCC2)CC1`, the AC50 is 15.9 µM (active).
For `CCCCOC(=O)CCCCCCCCC(=O)OCCCC`, the result was inactive.
Take `COCCOCCOC`: the result was inactive.
Same read-out and setting: the entry for `Cc1cccc([N+](=O)[O-])c1C` is “inactive”.
Regarding `O=c1c(O)c(-c2ccc(O)c(O)c2)oc2cc(O)cc(O)c12`, the AC50 was 11.5 µM (active).
With `Cc1ccc(C)c(C)c1`, the result was inactive.
Regarding `CN1CCN(Cc2cc(-c3ccc4[nH]c(=O)oc4c3)co2)[C@@H](c2ccc(F)cc2)C1`, the AC50 is 17.6 µM (active).
Consider `CCCCC(CC)COC(=O)CC(C(=O)OCC(CC)CCCC)S(=O)(=O)O` (stereo not given), for which the AC50 is 10 µM (active).
Same read-out and setting: the figure for `CN[C@H]1CC[C@@H](c2ccc(Cl)c(Cl)c2)c2ccc(S(N)(=O)=O)cc21` is 10.3 µM (active).
In the case of `Cc1cc(NC(=O)C(=O)O)cc(C)c1Oc1ccc(O)c2c1CCC2`, the outcome was inactive.
Regarding `O=c1[nH]cc(F)c(=O)[nH]1`, the AC50 is 9.52 µM (active).
As for `CCCCCCCCCCCCCCCCCC(=O)O`, the result was inactive.
For `CCCCCC(=O)O`, the outcome was inactive.
As for `CCCCCCCCCCCCCO`, the half-maximal activity concentration (AC50) was 8.61 µM (active).
For the molecule `CCc1c(C(=O)NN2CCCCC2)nn(-c2ccc(Cl)cc2Cl)c1-c1ccc(Br)cc1`, the AC50 is 1.73 µM (active).
For `Cc1cccc(Nc2cc(Cl)nc(SCC(=O)O)n2)c1C`, the outcome was inactive.
For the molecule `CCCCCCC(=O)OCC`, the outcome was inactive.
The same measure, in the same setting: the entry for `Cc1ccc(C)c(O)c1C` is “inactive”; for `CN1CCCC1=O` it is “inactive”.
The same measure, in the same setting: the entry for `Cc1ccc2ncccc2c1` is “inactive”.
For the molecule `Oc1ccc2ccccc2c1N=Nc1ccccc1`, the concentration at half-maximal activity (AC50) is 5.03 µM (active).
Take `CCCCCCCCCCC`: the outcome was inactive.

The values are drawn from PubChem BioAssay (EPA / NIEHS).
